Data reported in PubChem BioAssay AID623911 (Vanderbilt High Throughput Screening Facility, 2012).
Among all 2,100 compounds or so, about 770 (37%) were called active. The list shows a part of the results. A number with no mark means an inactive call.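 How the source made its calls: active means by-eye trace score of 1 for enhancers or -1 for inhibitors, so actives lie on both sides (some results past the limit were not filed as active); inactive means score 0, or 3 fluorescent, or 4 baseline rise.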

The compounds below were run against G protein-activated inward rectifier potassium channel 2 (Homo sapiens) + G protein-activated inward rectifier potassium channel 1 (Homo sapiens) (UniProt P48051+P48549) (assay: GIRK1/2 thallium flux modulators, retest, confirmation, cell-based, HEK293 rmGlu8/hGIRK1/2, FluoZin-2 (AID 623911)). Conditions: HEK293 rmGlu8/hGIRK1/2, thallium flux FluoZin-2; actives lie on both sides; glutamate co-added at its EC20 level.
G protein-activated inward rectifier potassium channel 2 (Homo sapiens) + G protein-activated inward rectifier potassium channel 1 (Homo sapiens), sequence (P48051 whole entry, looked up): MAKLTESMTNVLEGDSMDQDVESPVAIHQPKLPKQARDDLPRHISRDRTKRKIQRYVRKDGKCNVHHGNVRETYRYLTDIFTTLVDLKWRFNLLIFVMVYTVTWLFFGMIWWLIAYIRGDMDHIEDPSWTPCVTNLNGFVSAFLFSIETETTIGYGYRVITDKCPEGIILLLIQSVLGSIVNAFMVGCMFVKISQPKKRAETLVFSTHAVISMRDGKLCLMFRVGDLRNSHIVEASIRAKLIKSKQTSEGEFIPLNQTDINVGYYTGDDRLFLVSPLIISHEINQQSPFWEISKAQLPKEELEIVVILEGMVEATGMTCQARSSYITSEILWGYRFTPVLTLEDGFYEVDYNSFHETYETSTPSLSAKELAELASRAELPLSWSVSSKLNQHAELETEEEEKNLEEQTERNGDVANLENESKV
G protein-activated inward rectifier potassium channel 2 (Homo sapiens) + G protein-activated inward rectifier potassium channel 1 (Homo sapiens), sequence (P48549 whole entry, looked up): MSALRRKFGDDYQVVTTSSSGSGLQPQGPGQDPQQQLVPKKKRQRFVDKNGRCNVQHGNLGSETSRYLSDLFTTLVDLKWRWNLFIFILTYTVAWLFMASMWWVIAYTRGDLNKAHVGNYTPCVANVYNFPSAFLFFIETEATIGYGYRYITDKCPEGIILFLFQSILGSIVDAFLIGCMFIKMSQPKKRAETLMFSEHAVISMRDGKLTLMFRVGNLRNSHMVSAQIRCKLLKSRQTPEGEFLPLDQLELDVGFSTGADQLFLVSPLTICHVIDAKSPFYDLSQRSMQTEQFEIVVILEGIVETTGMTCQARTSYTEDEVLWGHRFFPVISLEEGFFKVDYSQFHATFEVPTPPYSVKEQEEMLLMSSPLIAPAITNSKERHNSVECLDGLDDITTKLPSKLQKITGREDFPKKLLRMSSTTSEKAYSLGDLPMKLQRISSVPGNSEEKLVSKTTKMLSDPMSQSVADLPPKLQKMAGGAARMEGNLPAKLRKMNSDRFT

Structure (SMILES) | manual score
O=C(NC(=S)NCCc1ccccc1)c1ccccc1 | 0
COc1cccc2sc(Nc3nc(-c4ccccn4)cs3)nc12 | 1 (active)
Cc1ccc(N=Nc2ccc(O)c3ncccc23)cc1 | 0
CCCCN(CCCC)c1nc2ccccc2nc1C(C#N)C(=O)NCCCOC (stereo not given) | 3
CCc1cc2cc(C)ccc2nc1SCC(=O)N1CCN(C(=O)c2ccco2)CC1 | 0
CCn1c(SCC(N)=O)nc2c(c1=O)C1(CCCC1)Cc1ccccc1-2 | 0
CCN1CCCC1CNC(=O)CSCc1nc(-c2ccccc2C)oc1C (stereo not given) | -1 (active)
CC(C)(C)NC(=O)C(c1ccncc1)N(C(=O)c1csnn1)c1ccccc1 (stereo not given) | 0
COc1ccc(-n2ncc3c(NCc4cccs4)ncnc32)cc1 | 0
Cc1oc(-c2cccc(Cl)c2)nc1CN1CCC(C(=O)NCc2ccco2)CC1 | -1 (active)
CC(C)(C)c1csc(NC(=O)c2ccc3nccnc3c2)n1 | 0
CCSc1nnc(NC(=O)c2nn(C(C)C)c(=O)c3ccccc23)s1 | 0
C/C(=N\NC(=O)COc1ccc(C)cc1C(C)C)c1ccc(-n2ccnc2)cc1 | -1 (active)
CS(=O)(=O)c1ccc2nc(NC(=O)C3C4C=CC(C4)C3C(=O)O)sc2c1 (stereo not given) | 0
O=C(/C=C/c1ccccc1)NC(NC(=S)Nc1cccc(O)c1)C(Cl)(Cl)Cl (stereo not given) | 3
CN1C=CC2=C(C#N)C(N)C(C#N)(C#N)C(c3ccccc3)C2C1 (stereo not given) | 3
CN1CCN(c2ccccc2NS(=O)(=O)c2ccc3c(c2)CCN3C(=O)C2CCC2)CC1 | -1 (active)
CSc1ccccc1C(=O)Nc1cccc(C(C)=O)c1 | 0
CCCn1cc(NC(=O)c2cc(-c3ccccc3)on2)cn1 | 1 (active)
CCCCN(CCCC)C(=S)N/N=C/c1c(C)[nH]n(-c2ccccc2)c1=O | 1 (active)
CCCCN(CCCC)S(=O)(=O)c1ccc(NC(=O)c2ccc([N+](=O)[O-])cc2Cl)cc1 | 0
C1CCC2(CC1)OCC1(CO2)COC2(CCCCC2)OC1 | 0
O=C(NC(=S)N1CCCc2ccccc21)c1ccc(Br)cc1 | 1 (active)
COCC(=O)/C=C1\Sc2ccccc2N1C | 0
Cc1ccc(NC(=S)N=Nc2c(O)n(C)c3ccc(S(=O)(=O)N4CCOCC4)cc23)cc1 | 0
Cc1ccc(Nc2cc(C)nn2-c2nc(C)cc(=O)[nH]2)cc1 | 1 (active)
NS(=O)(=O)c1ccc(S(=O)(=O)N2CCCC2)cc1 | 0

Structure (SMILES) | manual score
Cc1cccc(OCC(=O)Nc2ccccc2N2CCN(C(=O)C(C)C)CC2)c1C | -1 (active)
Cc1cc(N2CCN(c3ccccc3)CC2)nc(NCc2ccccc2)n1 | 0
S=C(NCCc1ccccc1)Nc1ccc(Cl)cc1Cl | -0.5
CCOc1ccc(OCCSc2nc3ccccc3[nH]2)cc1 | 1 (active)
O=C(Nc1nnc(-c2ccc3c(c2)CCCC3)o1)c1ccc(Cl)cc1Cl | 1 (active)
CCOc1ccc(N2C(=O)CC(SC(=NC)Nc3ccc(F)cc3)C2=O)cc1 (stereo not given) | 0
Clc1cccc(CSc2nnc(-c3ccccn3)n2Cc2ccco2)c1 | 0
CCOC(=O)c1cnn2c1[nH]c(=O)c1ccccc12 | 1 (active)
Cn1c(C(=O)OC(C(=O)NC2CCCCC2)c2ccncc2)cc2sccc21 (stereo not given) | 0
O=C(Nc1cccs1)Nc1c(F)c(F)c(F)c(F)c1F | 1 (active)
N#C/C(=N\Nc1ccc(Cl)cc1)C(=O)c1ccccc1 | -1 (active)
COC(=O)c1sc(N2C(=O)C(O)=C(C(=O)c3ccc(C)o3)C2c2ccc(F)cc2)nc1C (stereo not given) | 0
Nc1nnc(C(=O)c2ccccc2N)s1 | 0
Cn1sc(NC(=O)c2cccc(Cl)c2)nc1=O | 0
O=C(Nc1nnc(-c2ccccc2F)s1)C1CCCO1 (stereo not given) | 0
CCSc1nc(-c2ccccc2)c(C#N)c(=O)[nH]1 | 0
COC(=O)c1ccccc1NC(=S)NC(=O)c1ccccc1 | 1 (active)
Cn1cc(CCC(=O)NCc2ccc3c(c2)OCO3)c2ccccc21 | 0
N=c1c(C(=O)NCc2ccco2)cc2c(=O)n3ccccc3nc2n1CCc1ccccc1 | -1 (active)
CC(C)CCNC(=O)C(C)N(Cc1ccc(F)cc1)C(=O)c1ccc(CN2CCCCC2)o1 (stereo not given) | -1 (active)
CCN(CC)c1nc(C)nc2c1cnn2CCc1ccccc1 | 0
Cc1c(C(=O)O)[nH]c2c1C(=O)CC(c1ccc(Cl)cc1)C2 (stereo not given) | 0
Cn1c(=O)c(NCCc2ccccc2)c2c3c(cccc31)C(=O)c1ccccc1-2 | 3
Cc1ccc(-c2[nH]nc3c2C(c2ccoc2)C(C#N)=C(N)O3)cc1C (stereo not given) | 0
O=c1c2cc(Cl)ccc2[nH]c(=S)n1Cc1ccco1 | 1 (active)
CCCn1c(O)c(N=NC(=O)c2ccco2)c2ccccc21 | 1 (active)
CC1=NN(/C(=N\c2nnc(C)s2)Nc2ccccc2)[C@H](c2cccc3ccccc23)S1 | 0

Structure (SMILES) | manual score
CN(C)Cc1c(O)ccc2occ(C(O)c3ccccc3)c12 (stereo not given) | -1 (active)
CC(C)OCCCNC(=O)c1cccc(NC(=O)c2ccccc2)c1 | 0
Cc1sc2nc(C3CC3)nc(SCC(=O)N3CC(=O)Nc4ccccc43)c2c1C | 0
CC(C)(C)c1ccc(SCC(N)=O)cc1 | 0
Cc1nc2ccccn2c1-c1csc(NCc2ccco2)n1 | -1 (active)
Cc1ccc(-c2nnn(CC(=O)N3CCCCC3)n2)c(-n2cnnn2)c1 | 0
O=C1c2ccsc2SCCN1Cc1c(Cl)cccc1Cl | -1 (active)
CN(CCNC(=O)c1cc2c(=O)n(C)c3ccccc3c2n1C)Cc1ccccc1 | -1 (active)
O=C(N/N=C\c1cc(Br)c(Br)o1)c1cncc(Br)c1 | 1 (active)
Cc1ccccc1C(=O)NC(=S)NCCc1ccccc1 | 0
CC(C)c1ccccc1NC(=O)COC(=O)/C=C/c1cccc([N+](=O)[O-])c1 | 0
Cc1cccc2c1nc(-c1ccccc1)n1cnnc21 | 0
COc1ccc(CN2CCNC(=O)C2CC(=O)O)cc1OC (stereo not given) | 0
S=C(N/N=C/c1ccc(Cl)cc1)N1CCOCC1 | 1 (active)
O=C(c1ccco1)N1CCN(C(=O)c2cnn3c2NC(c2cccs2)CC3C(F)(F)F)CC1 (stereo not given) | 0
CC(C)C(C)(C#N)NC(=O)CSc1ncnc2sc(-c3ccccc3)cc12 (stereo not given) | 0
COc1cccc(CNCCNC(=O)c2ccco2)c1OC | 0
COc1ccc(NC2=Nc3cccc4cccc2c34)cc1OC | 0
C/C(=N\NC(=S)Nc1ccc(F)cc1)c1ccc2c(c1)OCCO2 | 1 (active)
CCC(C(=O)OCC(=O)Nc1ccc(Cl)c(S(=O)(=O)N(C)C)c1)c1ccccc1 (stereo not given) | 1 (active)
O=c1c(O)c(-c2cccs2)oc2ccc(Cl)cc12 | 3
COc1ccc(N(CC(=O)NCCSc2ccccn2)S(C)(=O)=O)cc1Cl | 0
Cc1ccc(NC(=O)c2cc(NC(=O)CCC(=O)O)ccc2N2CCCCC2)cc1 | 0
Cc1sc2ncnc(SCc3ccco3)c2c1C | 0
CC(C)CNC(=S)Nc1ccc(Oc2ccccc2)cc1 | 1 (active)
CCCCn1c(NC(=S)Nc2ccccc2)nc2ccccc21 | 0
CCOC(=O)c1ccccc1NC(=O)CSc1nnc(COc2ccccc2C)n1C | -1 (active)

Structure (SMILES) | manual score
CC1CCc2c(sc(NC(=O)C(=O)NCc3ccco3)c2C#N)C1 (stereo not given) | 0
Cc1nnc2n(C3CCCCC3)c(=O)c3c4c(sc3n12)COC(C)(C)C4 | 0
C=CCNc1nc(N2CCCC2)nc2ccccc12 | -1 (active)
Cc1[nH]n(-c2ccc(Cl)cc2)c(=O)c1/C=N/c1nnc(-c2ccccc2)s1 | 1 (active)
Cc1ccc(NC2CC(=O)N(CCc3ccccc3)C2=O)cc1 (stereo not given) | 0
COc1cc(/C=C2/C(=O)N=C(N)N2C)cc(OC)c1OC | 0
CC(C)CC(NS(=O)(=O)c1ccc2c(c1)oc(=O)n2C)C(=O)NC1CCCc2ccccc21 (stereo not given) | 0
COC(=O)c1sc(NC(=S)NC(=O)c2ccccc2)nc1C | 1 (active)
Nc1nc2n(n1)C(c1cccs1)CC(c1ccc(F)cc1)N2 (stereo not given) | 0
CCOc1ccccc1NC(=O)Nc1cccc(C(C)=O)c1 | 0
COC(=O)c1ccc2c(=O)n(C3CCCCC3)c(SCC#N)nc2c1 | 0
Cc1ccc(C)c(NC(=S)NNC(=O)c2csc3c2CCC(C)C3)c1 (stereo not given) | 1 (active)
O=C1CC(C(F)(F)C(F)(F)C(F)(F)F)=Nc2ccccc2N1 | 0
Cc1ccc2c(CC(=O)NC3CCCc4ccccc43)coc2c1 (stereo not given) | 0
Cc1cccc(NC(=S)NC(=O)CCc2ccccc2)c1 | 0
Cc1ccc(-c2n[nH]c(=S)n2/N=C/c2cccs2)cc1 | 0.5
Cc1ccc2cccc(NC(=S)NC(=O)c3ccn(C)n3)c2n1 | 0
CCCn1c(=O)c2ccccc2n2c(SCCOc3ccccc3F)nnc12 | -1 (active)
CCCCN(CCCC)C(=S)NC(=O)c1ccccc1Cl | 1 (active)
Cc1ccc(C)c(N2CCN(C(=O)CCCOc3cc(=O)n(C)c4ccccc34)CC2)c1 | 0
O=C(CC(=O)c1ccccc1O)c1ccc(F)cc1 | 1 (active)
COc1ccc(OCCCN2CCCCCC2)cc1 | 0
Cc1[nH]n2c(=O)cc(C(C)(C)C)nc2c1-c1ccccc1 | 1 (active)
CCCCc1ccc(NC(=S)Nc2cccnc2)cc1 | 1 (active)
